# From PMC7862700, “An all-to-all approach to the identification of sequence-specific readers for epigenetic DNA modifications on cytosine”
# What was measured:
# Assay in all cases: DAPPL (digital affinity profiling via proximity ligation, sequencing); 10 mM Tris-HCl pH 7.5, 50 mM NaCl, 1 mM DTT, 4% glycerol, room temperature, 30 min; GST-TFs on glutathione beads, 16-mer random dsDNA library, 0.1% formaldehyde crosslink after washing; high values mean tight binding
# Settings in all cases: protein: recombinant; tags: N-terminal GST; dsDNA, one strand shown
# FLI1 = target: T1, FLI1 (Homo sapiens, UniProt Q01543 1-452)
# T1 sequence: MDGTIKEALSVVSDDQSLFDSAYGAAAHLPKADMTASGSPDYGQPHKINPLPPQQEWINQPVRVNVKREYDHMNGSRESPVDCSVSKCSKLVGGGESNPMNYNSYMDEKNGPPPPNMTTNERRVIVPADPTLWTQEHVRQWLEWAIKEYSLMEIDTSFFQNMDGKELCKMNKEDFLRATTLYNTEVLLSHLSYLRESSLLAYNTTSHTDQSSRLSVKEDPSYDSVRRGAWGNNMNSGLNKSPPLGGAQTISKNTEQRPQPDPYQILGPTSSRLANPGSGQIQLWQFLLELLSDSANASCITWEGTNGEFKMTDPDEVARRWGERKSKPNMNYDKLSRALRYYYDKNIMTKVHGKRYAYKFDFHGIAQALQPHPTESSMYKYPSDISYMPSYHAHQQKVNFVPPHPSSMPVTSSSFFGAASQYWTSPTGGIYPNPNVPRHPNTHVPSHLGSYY
# Procedure, shortened: (§1)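 Pools were built from human transcription factors expressed in yeast as GST fusions, captured on glutathione beads and DNA-barcoded, along with a tag-only sample. Incubation with 200 nmole of a 16-mer random double-stranded DNA library lasted 30 min at room temperature in Tris/NaCl/DTT/glycerol buffer, and was followed by washing, 0.1% formaldehyde crosslinking, proximity ligation, PCR amplification and Illumina NextSeq500 sequencing. Binding signal is the quotient of each hexamer's read frequency for a factor and its frequency for the tag-only sample.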
# ELK1 = target: T2, ELK1 (Homo sapiens, UniProt P19419 1-428)
# T2 sequence: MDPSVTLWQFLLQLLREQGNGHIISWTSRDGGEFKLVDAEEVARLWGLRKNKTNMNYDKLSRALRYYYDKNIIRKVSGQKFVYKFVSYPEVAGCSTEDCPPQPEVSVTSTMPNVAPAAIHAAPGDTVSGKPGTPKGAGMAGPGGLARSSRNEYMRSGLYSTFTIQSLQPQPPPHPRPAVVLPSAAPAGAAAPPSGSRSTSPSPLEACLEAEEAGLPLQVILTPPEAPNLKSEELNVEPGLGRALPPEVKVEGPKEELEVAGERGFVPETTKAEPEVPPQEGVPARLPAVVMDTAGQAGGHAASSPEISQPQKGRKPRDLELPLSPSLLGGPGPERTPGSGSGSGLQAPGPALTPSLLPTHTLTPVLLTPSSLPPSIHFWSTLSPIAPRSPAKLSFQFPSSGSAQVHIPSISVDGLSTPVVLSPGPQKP
# Procedure, shortened: as §1
# GABPA = target: T3, GABPA (Homo sapiens, UniProt Q06546 1-454)
# T3 sequence: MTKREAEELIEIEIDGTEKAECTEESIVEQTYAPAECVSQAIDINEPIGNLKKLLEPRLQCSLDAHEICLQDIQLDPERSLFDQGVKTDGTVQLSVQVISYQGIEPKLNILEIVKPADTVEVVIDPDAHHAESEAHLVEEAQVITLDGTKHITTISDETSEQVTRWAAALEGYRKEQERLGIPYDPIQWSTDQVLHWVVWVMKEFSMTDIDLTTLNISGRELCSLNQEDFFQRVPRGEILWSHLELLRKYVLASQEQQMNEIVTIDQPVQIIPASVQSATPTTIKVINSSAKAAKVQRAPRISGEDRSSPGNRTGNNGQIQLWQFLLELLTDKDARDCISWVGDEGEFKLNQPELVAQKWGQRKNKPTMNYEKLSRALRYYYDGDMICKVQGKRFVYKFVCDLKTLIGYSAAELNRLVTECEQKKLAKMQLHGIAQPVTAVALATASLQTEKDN
# Procedure, shortened: as §1
# ERG = target: T4, ERG (Homo sapiens, UniProt P11308 1-479)
# T4 sequence: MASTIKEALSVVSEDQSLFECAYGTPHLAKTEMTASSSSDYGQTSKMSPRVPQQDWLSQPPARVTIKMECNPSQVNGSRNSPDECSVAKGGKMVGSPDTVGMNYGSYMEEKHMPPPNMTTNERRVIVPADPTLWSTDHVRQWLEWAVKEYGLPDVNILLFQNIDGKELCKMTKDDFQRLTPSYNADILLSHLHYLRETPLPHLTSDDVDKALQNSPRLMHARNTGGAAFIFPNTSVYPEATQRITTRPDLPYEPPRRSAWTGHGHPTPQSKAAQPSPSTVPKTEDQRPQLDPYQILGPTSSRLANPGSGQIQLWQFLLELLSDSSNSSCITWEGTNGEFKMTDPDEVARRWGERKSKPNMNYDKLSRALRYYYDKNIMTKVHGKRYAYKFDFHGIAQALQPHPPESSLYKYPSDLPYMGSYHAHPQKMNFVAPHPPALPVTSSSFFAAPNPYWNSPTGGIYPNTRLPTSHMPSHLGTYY
# Procedure, shortened: as §1
# ELF1 = ELF1 (Homo sapiens, UniProt P32519 1-619)
# Chain of ELF1 (P32519 whole entry): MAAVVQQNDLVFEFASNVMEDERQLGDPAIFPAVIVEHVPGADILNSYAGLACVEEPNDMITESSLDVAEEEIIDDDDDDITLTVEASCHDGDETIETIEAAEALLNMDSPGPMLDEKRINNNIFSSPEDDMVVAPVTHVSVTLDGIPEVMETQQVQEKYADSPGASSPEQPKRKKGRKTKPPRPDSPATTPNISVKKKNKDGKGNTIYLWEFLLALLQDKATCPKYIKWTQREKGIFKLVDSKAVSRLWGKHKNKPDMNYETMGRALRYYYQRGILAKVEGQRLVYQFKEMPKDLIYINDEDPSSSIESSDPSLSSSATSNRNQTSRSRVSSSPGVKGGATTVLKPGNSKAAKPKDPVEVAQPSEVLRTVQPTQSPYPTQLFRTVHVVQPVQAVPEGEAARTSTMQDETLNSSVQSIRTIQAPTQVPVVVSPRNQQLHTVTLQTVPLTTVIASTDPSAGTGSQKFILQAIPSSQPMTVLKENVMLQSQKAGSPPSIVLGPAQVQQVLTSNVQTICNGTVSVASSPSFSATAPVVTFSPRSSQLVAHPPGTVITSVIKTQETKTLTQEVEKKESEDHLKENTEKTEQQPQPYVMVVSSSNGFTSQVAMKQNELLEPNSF
# Procedure, shortened: as §1
# EHF = target: T5, EHF (Homo sapiens, UniProt Q9NZC4 1-300)
# T5 sequence: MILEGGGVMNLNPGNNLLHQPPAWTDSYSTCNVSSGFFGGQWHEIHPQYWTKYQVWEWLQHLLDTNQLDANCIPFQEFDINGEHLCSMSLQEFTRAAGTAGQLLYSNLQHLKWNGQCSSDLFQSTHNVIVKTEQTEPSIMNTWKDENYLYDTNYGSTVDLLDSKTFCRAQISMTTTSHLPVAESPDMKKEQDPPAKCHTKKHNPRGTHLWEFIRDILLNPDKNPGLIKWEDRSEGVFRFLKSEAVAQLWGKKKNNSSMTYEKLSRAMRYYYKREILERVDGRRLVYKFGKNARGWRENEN
# Procedure, shortened: as §1
# SPI1 = SPI1 (Homo sapiens, UniProt P17947 1-270)
# Procedure, shortened: as §1
# SPIB = SPIB (Homo sapiens, UniProt Q01892 1-262)
# Chain of SPIB (Q01892 whole entry): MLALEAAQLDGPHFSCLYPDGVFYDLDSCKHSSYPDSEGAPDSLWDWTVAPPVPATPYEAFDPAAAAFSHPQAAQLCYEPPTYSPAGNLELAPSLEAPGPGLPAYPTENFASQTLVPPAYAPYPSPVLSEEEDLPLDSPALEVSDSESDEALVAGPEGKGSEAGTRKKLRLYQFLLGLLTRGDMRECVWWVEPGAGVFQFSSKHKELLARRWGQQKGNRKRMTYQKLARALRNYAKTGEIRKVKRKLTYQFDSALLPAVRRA
# Procedure, shortened: as §1
# ELK3 = target: T6, ELK3 (Homo sapiens, UniProt P41970 1-407)
# T6 sequence: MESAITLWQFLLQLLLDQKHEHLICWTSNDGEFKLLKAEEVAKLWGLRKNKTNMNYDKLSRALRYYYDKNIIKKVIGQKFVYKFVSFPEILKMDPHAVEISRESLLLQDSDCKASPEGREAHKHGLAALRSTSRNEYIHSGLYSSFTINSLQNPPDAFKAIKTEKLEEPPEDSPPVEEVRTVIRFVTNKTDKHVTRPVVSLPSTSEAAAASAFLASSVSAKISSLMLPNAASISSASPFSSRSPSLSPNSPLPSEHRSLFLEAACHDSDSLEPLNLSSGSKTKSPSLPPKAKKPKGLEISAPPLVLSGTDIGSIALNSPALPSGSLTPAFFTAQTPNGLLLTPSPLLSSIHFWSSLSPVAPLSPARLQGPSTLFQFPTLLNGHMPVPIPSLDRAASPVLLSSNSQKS
# Procedure, shortened: as §1
sequence,measurement,setting,value
TCCCTT,binding signal,FLI1,"1.63 fold enrichment (6-mer frequency, TF over GST control)"
same,binding signal,ELK1,"1.56 fold enrichment (6-mer frequency, TF over GST control)"
same,binding signal,GABPA,"1.47 fold enrichment (6-mer frequency, TF over GST control)"
same,binding signal,ERG,"1.67 fold enrichment (6-mer frequency, TF over GST control)"
same,binding signal,ELF1,"1.62 fold enrichment (6-mer frequency, TF over GST control)"
same,binding signal,EHF,"1.5 fold enrichment (6-mer frequency, TF over GST control)"
same,binding signal,SPI1,"1.69 fold enrichment (6-mer frequency, TF over GST control)"
same,binding signal,SPIB,"1.61 fold enrichment (6-mer frequency, TF over GST control)"
same,binding signal,ELK3,"1.37 fold enrichment (6-mer frequency, TF over GST control)"
